Screens: PubChem BioAssay, National Center for Advancing Translational Sciences (NCATS)
ELG1 genotoxic: genotoxicity induction in ELG1-luciferase HEK293T cells | Potency, µM (series often up to 46 µM), for the others: top-dose activity change, positive = activation, actives largely listed as activators | 330,000 tested, 1.3% active | HEK293T ELG1-luciferase reporter, luminescence, 16 h; further: % of control where 0% means no effect; nearly all actives have a fitted effect of over 60% in size
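HEK293T cells expressing luciferase-tagged ELG1 were treated with compound or DMSO for 16 hr at 37°C. Luciferase activity was then read after 30 min with ONE-Glo at room temperature; rising signal flags genetic stress.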
NPC1 prom act: activates the NPC1 promoter; Huh7 NPC1 promoter luciferase reporter, 24 h; AID 485313; 320,000 tested, 2.4% active; Potency, µM (highest dose often 9.22 µM), for the others: at the top dose activation, most hits filed as activators; further: % of control where 0% means no effect; nearly all actives have a fitted effect of over 60% in size
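Huh7 reporter cells (NPC1 promoter driving luciferase) are dosed with compound for 24 h at 37 °C, 5% CO2; luciferase detection reagent is then added and luminescence measured after 10 min at ambient temperature.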
FLuc modulator: inhibits or activates purified firefly luciferase, miR-21 counter-screen; P08659; purified FLuc, Km substrates, luminescence inhibition; Potency, µM (top dose mostly 57.5 µM), without a hit: at the top dose activity change, negative = inhibition, usual class: inhibitors; 360,000 tested, 6.9% active;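 further: plate controls were vehicle for no effect and reference inhibitor for full effect; nearly all actives have a fitted effect of over 55% in size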
Target sequence (P08659 whole entry, looked up): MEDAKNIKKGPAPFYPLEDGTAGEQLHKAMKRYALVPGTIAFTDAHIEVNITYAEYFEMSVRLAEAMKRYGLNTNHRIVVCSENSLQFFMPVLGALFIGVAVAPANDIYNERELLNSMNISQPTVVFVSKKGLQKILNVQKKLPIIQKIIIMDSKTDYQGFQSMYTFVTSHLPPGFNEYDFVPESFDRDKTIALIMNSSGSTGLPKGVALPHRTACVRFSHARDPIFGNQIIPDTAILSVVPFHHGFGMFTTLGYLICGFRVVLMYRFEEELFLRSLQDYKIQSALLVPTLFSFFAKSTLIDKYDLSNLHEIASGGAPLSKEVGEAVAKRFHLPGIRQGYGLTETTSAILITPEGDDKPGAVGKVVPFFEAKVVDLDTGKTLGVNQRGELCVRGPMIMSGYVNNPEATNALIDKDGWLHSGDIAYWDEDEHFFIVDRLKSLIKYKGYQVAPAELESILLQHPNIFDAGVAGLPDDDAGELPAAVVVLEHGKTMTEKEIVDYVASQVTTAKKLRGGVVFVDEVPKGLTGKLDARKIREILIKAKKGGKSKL
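Purified P. pyralis luciferase (10nM final) with 10uM D-luciferin and 10uM ATP (Km levels) in 50mM Tris acetate pH 7.5, 10mM Mg acetate, 0.01% Tween-20, 0.05% BSA; qHTS 6-point titration, ~60 µM downward; luminescence read.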
SMN2 splice enh: increases expression of the SMN2 splice variant; 210,000 tested, 2.8% active; Potency, µM (titrated, usually from 46.1 µM), without a hit: at the highest dose activity change, positive = activation, hits mostly activators; HEK293 SMN2-luciferase splicing reporter, luminescence, 30-36 h; further: % of control where 0% means no effect; nearly all actives have a fitted effect of over 55% in size
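HEK293 cells carry an SMN2 minigene-luciferase reporter in which exon 7 inclusion puts luciferase in frame. Cells were seeded at 2000 cells/well, attached for 10-12 hours, then exposed to compounds for 30-36 hours at 37C before ONE-Glo luminescence.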
Rab9 prom act: activators of Rab9 promoter; Huh7 Rab9 promoter-luciferase reporter, luminescence, 24 h; AID 485297; Potency, µM (highest dose often 9.22 µM), for inactives: at the top dose activation, negative = inhibition, actives largely listed as activators; 320,000 tested, 2.8% active; further: % of control where 0% means no effect; nearly all actives have a fitted effect of over 60% in size
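Measured in stably transfected Huh7 cells bearing a Rab9 promoter–luciferase construct: 24 h compound treatment at 37 °C, followed by luminescence detection.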
An asterisk follows results filed as active; ? = inconclusive; nt = not tested or not shown; [ ] = another dose, or the depositor's remark. Compounds with a hit are over-represented: about 7.5% of the library has one in this group of screens. The call rests on the fitted dose curve; in most records, active means well fitted curve in the direction sought with a large enough effect; inconclusive means small, poorly fitted or top-dose-only effect, or another doubt; inactive means no such curve, though single readings can be large; an effect the other way counts as inactive or inconclusive. Potency means the concentration at half of the fitted maximal effect.

SMILES	ELG1 genotoxic	NPC1 prom act	FLuc modulator	SMN2 splice enh	Rab9 prom act
CCOc1ccc2nc(NC(=O)NC3CCCCC3)sc2c1	?	?	?	19.1%	?
CC(=O)NCCNc1nc(-c2ccccc2CN(C)C)nc2ccccc12	nt	nt	nt	-1.8%	nt
CS(=O)(=O)c1ncc(Cl)c(C(=O)Nc2ccc(OC(F)F)cc2)n1	?	-29.5%	-17.1%	nt	-43.2%
CCCC(C)NC(=O)CN(Cc1ccco1)S(=O)(=O)c1ccccc1 (stereo not given)	-0.9%	-3.9%	2.6%	nt	-4.0%
CCOc1ccc(CCNC(=O)c2ccc3c(Cl)c4c(nc3c2)CCCC4)cc1	nt	nt	-13.6%	3.2%	nt
COc1ccc(C(=O)Nc2ccccc2C(=O)Nc2ccccn2)cc1	15.0%	?	6.01µM*	nt	?
Cc1ccc2scc(N3CCN(c4cccc(C(F)(F)F)c4)CC3)c(=O)c2c1	nt	nt	-7.1%	nt	nt
COc1cc(C(=O)Nc2ccc3c(c2)OCCO3)ccc1OC(F)F	?	3.16µM*	6.01µM*	14.1µM*	2.82µM*
CCOC(=O)c1sc2nc3c(SCCC(=O)O)cc(C(=O)c4cc(OC)ccc4O)cn3c(=O)c2c1C	0.6%	1.5%	3.01µM*	-19.6%	1.6%
COc1ccc(NC(=O)c2ccc(-c3csc(C)n3)cc2)cc1	?	?	2.39µM*	nt	2.82µM*
COc1ccccc1COc1ccc2c(C)c(CCC(=O)O)c(=O)oc2c1C	4.6%	-1.5%	23.9µM*	nt	2.7%
Cc1cccc(NC(=O)c2ccc3ccccc3n2)c1C	?	?	0.849µM*	12.6µM*	?
N#Cc1ccccc1NC(=O)CSc1n[nH]c(-c2ccco2)n1	-1.5%	-2.0%	-0.1%	nt	4.2%
O=C(CSc1nnc(-c2cccs2)o1)N1CCCCC1	9.2µM*	2.51µM*	21.3µM*	12.6µM*	1.58µM*
O=C1CC[C@@H](CN(Cc2ccccc2)Cc2cn[nH]c2-c2cc3ccccc3o2)N1	-3.9%	-6.9%	1.0%	nt	-0.7%
NC(=O)Cn1ccc(O)c(Cc2ccc(Cl)cc2Cl)c1=O	0.0%	-13.1%	-2.3%	nt	-6.9%[1.84 µM]
CC(=O)Nc1nonc1NC(=O)c1ccc(F)cc1	1.8%	0.5%	-0.7%	17.8%	22.3%
COc1ccccc1-c1ccc(SCC(=O)NCCc2ccccc2)nn1	-1.8%	-3.1%	-11.5%	-4.6%	22.0%
Cc1cccc(NC(=O)Cc2ccc(-c3ccccc3)cc2)n1	-4.7%	-1.7%	?	nt	2.6%
CCNC(=S)NNC(=O)c1cc(CC(C)C)nc2ccccc12	-2.0%	-8.2%	?	-17.9%	4.7%
COc1ccc(NC(=O)c2ccc(-c3nc(COc4ccccc4)c(C)o3)cc2)cc1	nt	nt	-0.2%	nt	nt
CCC(C(=O)OCC(=O)Nc1cc(Cl)ccc1Cl)c1ccccc1 (stereo not given)	-1.5%	0.3%	-11.2%	-2.2%	1.4%
O=C(c1ccccc1)c1cccc(NC(=O)c2ccc(Br)o2)c1	4.0%	2.5%	23.9µM*	4.4%	?
O=C(CSc1ccccn1)Nc1ccc(Br)cn1	4.0%	0.7%	?	2.8%	1.7%
Cc1ccc(-n2c(C)cc(/C=N/NC(=O)c3ccncc3)c2C)c(C)c1	-4.4%	-4.7%	12µM*	-9.6%	8.3%
SMILES	ELG1 genotoxic	NPC1 prom act	FLuc modulator	SMN2 splice enh	Rab9 prom act
Cc1ccc2cc(NC(=O)CC(CC(=O)O)c3ccccc3)ccc2n1 (stereo not given)	-2.0%	0.2%	1.2%	nt	-7.6%
Cc1ccc(OC(=O)COc2ccccc2C)c(-n2nc3ccccc3n2)c1	?	?	4.78µM*	11.2µM*	?
COc1ccccc1CNN	0.0%	-1.2%	-6.3%	nt	-3.6%
CC(=O)Nc1ccc(-n2cc(-c3ccccc3)[nH]c2=S)cc1	5.2%	1.0%	?	15.6%	20.5%
CCOc1ccc(C(=O)NCC(=O)OCC(=O)NC2CCCC2)cc1	2.2%	-4.1%	-18.3%	-1.6%	3.9%
COc1cc(C(=O)Nc2ccc3nc4n(c(=O)c3c2)CCCCC4)cc(OC)c1OC	-5.2%	-2.3%	13.5µM*	29.8%	2.0%
COc1cc2c(cc1OC)-c1cc(NC3CC3)nc(=O)n1CC2	?	-2.4%	2.9%	14.1µM*	3.3%
Cc1cc(-c2n[nH]c(=S)n2/N=C/C(Cl)=C/c2ccccc2)n[nH]1	?	25.6%	-0.6%	?	?
COC(=O)C1CCN(C(=O)N2CCOCC2)CC1	6.8%	-1.6%	0.2%	10.2%	-2.4%
O=C(CCSc1ccccn1)Nc1ccc(Br)cc1	?	?	12µM*	14.1µM*	3.55µM*
CCOC(=O)C(C(=O)OCC)N(C#N)c1nc(OC)nc(N(C)C)n1	0.0%	-2.2%	3.4%	3.16µM*	-3.6%
C=CCC(=O)N1CCCC(CNC(=O)c2ccc(-c3ccccc3)cc2)C1 (stereo not given)	-0.4%	-2.0%	23.9µM*	nt	-3.4%
COc1ccc(CNC(=O)COC(=O)CCOc2ccc(C)cc2)cc1	-0.6%	-1.2%	2.0%	nt	-6.6%
O=C(CSc1ncnc2sc3c(c12)CCCC3)c1ccccc1	5.4%	-0.6%	-11.0%	-56.8%	-6.0%
COC(=O)N1CCC2(CCCN(c3ccccn3)C2)CC1	nt	nt	nt	-23.3%	nt
O=C(Nc1ccc(Oc2ccsc2C(=O)O)cc1)c1ccccc1F	6.1%	17.6%	16.9µM*	nt	-0.8%
Cc1c(C(=O)Nc2ccc(Oc3ccccc3)cc2)sc2nc3n(c(=O)c12)CCC3	-3.6%	2.6%	?	-37.5%	-0.2%
O=C(Nc1ccc2nc3n(c(=O)c2c1)CCCCC3)c1ccccn1	?	1.58µM*	7.57µM*	3.16µM*	1.12µM*
Cc1ccc2nc(-c3cccc(NC(=O)c4ccco4)c3)[nH]c2c1	0.1%	?	1.35µM*	12.6µM*	?
CN(C)c1ccc(-n2c(CCC(=O)O)ccc2-c2ccccc2)cc1	nt	nt	?	-5.6%	nt
Cc1cccc(Nc2nc(-c3ccc(F)cc3)cs2)n1	?	3.55µM*	5.36µM*	nt	3.55µM*
Nc1[nH]nc2nc(NCc3ccccc3)c3c(c12)CCN(Cc1ccccc1)C3	1.5%	2.4%	4.1%	25.1µM*	2.8%
Nc1nc(-c2ccc3c(c2)CCCC3)cs1	?	2.24µM*	2.13µM*	11.2µM*	2.82µM*
COc1ccccc1C(=O)NCCC(=O)NCCc1ccccc1	14.0%	-0.5%	4.1%	nt	-4.1%
CCOC(=O)C1=C(C)NC2=C(C(=O)c3ccccc32)C1c1cccc2ccccc12 (stereo not given)	-8.9%	-0.9%	-0.8%	nt	-15.0%
O=C1CC(c2ccc(Cl)cc2)N=C(NC(=O)c2ccccc2)N1 (stereo not given)	nt	nt	-5.1%	nt	nt
COc1cccc(-n2c(SCC(N)=O)nc3c([nH]c4ccccc43)c2=O)c1	13.8%	1.0%	-12.1%	12.6µM*	2.4%
CCC(C)Nc1nc(-c2c[nH]c3ccccc23)cs1 (stereo not given)	13.2%	15.8%	13.5µM*	nt	21.7%
Clc1ccccc1/C=N/NC1=Nc2cccc3cccc1c23	16.4µM*	?	0.849µM*	5.62µM*	4.47µM*
